# Screens (PubChem BioAssay)
# In the library only some 0.85% were active in any assay of this set; here they are far more common.
# BLM helicase inh: qHTS Assay for Inhibitors of Bloom's syndrome helicase (BLM). AID 2528, 2010. recombinant BLM DNA unwinding, fluorescence dequenching. RecQ-like DNA helicase BLM (Homo sapiens), P54132. 350,000 tested, 0.2% active. Potency, µM (highest dose often 56.1 µM), inactives show at the top dose activity change, negative = inhibition, usual class: inhibitors;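 note: plate controls were vehicle for no effect and no enzyme for full effect; nearly all actives have a fitted effect of over 35% in size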
# TDP1 inh: qHTS Assay for Inhibitors of Tyrosyl-DNA Phosphodiesterase (TDP1); Potency, µM (titrated, usually from 130 µM), for inactives: at the top dose activity change, negative = inhibition, most hits filed as inhibitors; recombinant TDP1, AlphaScreen DNA substrate cleavage; 350,000 tested, 0.28% active; Tyrosyl-DNA phosphodiesterase 1 (Homo sapiens), Q9NUW8; note: nearly all actives have a fitted effect of over 40% in size
#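 Here, a 5' biotin and 3' phosphotyrosine-FITC DNA oligonucleotide reports Tdp1 activity: intact substrate bridges AlphaScreen beads, while cleavage leaves a 3' phosphate and drops signal. All incubations at room temperature.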
# APE1 inh-1: qHTS Assay for Inhibitors of the Human Apurinic/apyrimidinic Endonuclease 1 (APE1) | 350,000 tested, 0.35% active | recombinant APE1, TAMRA/BHQ-2 abasic DNA cleavage fluorescence | Potency, µM (series often up to 65.8 µM), inactives show at the top dose activity change, negative = inhibition, most hits filed as inhibitors | DNA repair nuclease/redox regulator APEX1 (Homo sapiens), P27695 | AID 2517, 2012;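 note: plate controls were vehicle for no effect and reference inhibitor for full effect; nearly all actives have a fitted effect of over 55% in size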
# Target sequence (P27695 whole entry, looked up): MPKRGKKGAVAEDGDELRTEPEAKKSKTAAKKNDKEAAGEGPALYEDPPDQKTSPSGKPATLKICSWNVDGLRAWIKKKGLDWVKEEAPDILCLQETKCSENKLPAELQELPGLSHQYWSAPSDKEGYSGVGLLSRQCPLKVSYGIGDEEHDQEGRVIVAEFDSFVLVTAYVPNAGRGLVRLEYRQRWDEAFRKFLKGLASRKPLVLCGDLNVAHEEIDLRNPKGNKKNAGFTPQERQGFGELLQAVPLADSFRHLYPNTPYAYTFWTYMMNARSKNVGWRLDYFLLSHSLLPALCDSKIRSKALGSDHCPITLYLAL
#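 Kinetic fluorescence read (525 ex/598 em nm, three reads 60 s apart) of AP-site incision; signal = third minus first read. Enzyme 0.75 nM, dual-labelled THF duplex 50 nM, compound preincubation 15 min RT.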
# GLS inhibitor: qHTS for Inhibitors of Glutaminase (GLS); Glutaminase kidney isoform, mitochondrial (Homo sapiens), O94925; GLS enzymatic activity, qHTS titration; Potency, µM (highest dose often 45.5 µM), without a hit: at the highest dose activity change, negative = inhibition, usual class: inhibitors; 410,000 tested, 0.21% active
#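 hKGA in 45 mM KH2PO4 (pH 8.2), 0.02% Tween-20 with compound, then 1mM L-Glutamine (stock as added) plus glutamate oxidase/HRP/Amplex red coupling mix. Fluorescence read initially and after 30 min at RT; signal change reflects glutamate formation.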
# RECQ1 inh: qHTS Assay for Inhibitors of RecQ-Like Dna Helicase 1 (RECQ1) | RECQ1 DNA unwinding, red fluorescence kinetic read | Potency, µM (top dose mostly 57.3 µM), for inactives: top-dose activity, negative = inhibition, usual class: inhibitors | 240,000 tested, 0.54% active | AID 2549, 2010;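 note: plate controls were vehicle for no effect and no enzyme for full effect; nearly all actives have a fitted effect of over 30% in size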
#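 50 nM RECQ1T1 preincubated 15 min with compound in Tris pH 8.0 buffer with MgCl2, DTT, Tween-20 and 2.5 ug/ml poly(dI-dC); started with 200 nM TAMRA/BHQ-2 forked duplex and 2 mM ATP. Unwinding read as fluorescence (525/598 nm), two reads 2 h apart.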
# Tb PGK inh: qHTS Assay to Find Inhibitors of Phosphoglycerate Kinase; 380,000 tested, 0.043% active; PGK/GAPDH coupled, Kinase-Glo luminescence, 60 min; Potency, µM (series often up to 57.5 µM), for the others: at the highest dose activity change, negative = inhibition, hits mostly inhibitors; Phosphoglycerate kinase, glycosomal (Trypanosoma brucei brucei), P07378; note: nearly all actives have a fitted effect of over 60% in size
# Target sequence (P07378 whole entry, looked up): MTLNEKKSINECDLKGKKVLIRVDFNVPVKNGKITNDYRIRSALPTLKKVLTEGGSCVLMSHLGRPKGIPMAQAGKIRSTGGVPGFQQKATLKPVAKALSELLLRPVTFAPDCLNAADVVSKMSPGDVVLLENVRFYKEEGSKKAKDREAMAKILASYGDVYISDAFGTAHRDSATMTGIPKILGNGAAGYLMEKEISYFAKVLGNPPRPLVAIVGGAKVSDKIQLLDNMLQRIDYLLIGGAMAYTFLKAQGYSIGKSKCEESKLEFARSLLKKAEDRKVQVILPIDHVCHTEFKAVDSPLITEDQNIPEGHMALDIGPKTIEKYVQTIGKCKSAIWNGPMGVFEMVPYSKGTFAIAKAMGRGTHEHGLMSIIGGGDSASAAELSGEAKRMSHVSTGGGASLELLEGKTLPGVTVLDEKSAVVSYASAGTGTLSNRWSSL
#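 Recombinant glycosomal PGK reaction used 1,3-bisphosphoglycerate generated in-well by GAPDH (100nM final) in 100mM TEA pH 7.6, 5mM MgCl2, 0.01% Tween-20. After 60 minutes at room temperature, ATP was read by Kinase-Glo Plus luminescence end-point.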
# APE1 dye cs: Counterscreen for APE1 Inhibitors: Fluorescent Dye Displacement Assay; shares compounds with APE1 inh-1; Potency, µM (doses to about 28.5 µM), without a hit: at the top dose activity change, negative = inhibition, actives largely listed as inhibitors; DNA fluorescent dye displacement counterscreen, fluorescence; 480 tested, 7% active;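 note: loss of thiazole orange fluorescence as the dye is displaced from duplex DNA; 0% = ThO with dsDNA and no compound and -100% = ThO without dsDNA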
# EndoIV counter: Counterscreen for APE1 Inhibitors: qHTS Assay for Inhibitors of Endonuclease IV; E. coli Endo IV, fluorogenic AP-site DNA cleavage; 560 tested, 4% active; Potency, µM (series often up to 27.1 µM), inactives show at the top dose activity change, negative = inhibition, usual class: inhibitors; shares compounds with APE1 inh-1;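 note: plate controls were uninhibited enzyme wells for no effect and no enzyme buffer wells for full effect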
# APE1 inh-2: Confirmation qHTS Assay for Inhibitors of the Human Apurinic/apyrimidinic Endonuclease 1 (APE1) | shares compounds with APE1 inh-1 | purified APE1, fluorogenic abasic-site DNA cleavage | Potency, µM (doses to about 57.1 µM), for inactives: top-dose activity change, negative = inhibition, actives largely listed as inhibitors | 750 tested, 44% active; note: nearly all actives have a fitted effect of over 30% in size
# APE1 FP: qHTS FP-Based Assay for Inhibitors of the Human Apurinic/apyrimidinic Endonuclease 1 (APE1) | shares compounds with APE1 inh-1 | APE1 binding to TAMRA-labelled double-stranded DNA, fluorescence polarization displacement | Potency, µM (titrated, usually from 28.5 µM), inactives show top-dose activity, negative = inhibition, most hits filed as inhibitors | 480 tested, 7% active | AID 2573, 2010
# * = called active by the depositor; i = inactive; ? = inconclusive; . = not tested or not shown; ! = not active in a repeat; [ ] = another dose, or the depositor's remark. Calls come from the whole dose curve; as a rule, active = well fitted curve in the direction sought with a large enough effect; inconclusive = small, poorly fitted or top-dose-only effect, or another doubt; inactive = no such curve, though single readings can be large; an effect the other way counts as inactive or inconclusive. Unless noted, % is set by controls: 0 for no effect and ±100 for the full control effect; potency is the fitted concentration of half-maximal effect.
SMILES,BLM helicase inh,TDP1 inh,APE1 inh-1,GLS inhibitor,RECQ1 inh,Tb PGK inh,EndoIV counter,APE1 inh-2,others
O=C(O)c1cccc(-n2cccc2/C=C/[N+](=O)[O-])c1,60%,.,4µM*,10µM*,?,?,17%,4.5µM*,APE1 dye cs=-4%;APE1 FP=?
CC(C)=CCC/C(C)=C\CC/C(C)=C\CC/C=C(\C)CC/C=C(\C)CCC=C(C)C,.,.,.,6%,.,.,.,.,
Cc1ccc(-c2nc3s/c(=C\c4ccco4)c(=O)n3n2)cc1,-10%,.,?,-1%,-23%,-16%,.,.,
c1cc(N2CCCCC2)nc(N2CCCCC2)n1,.,.,.,-18%,.,-8%,.,.,
CC(C)CN(C[C@@H](O)[C@H](Cc1ccccc1)NC(=O)O[C@@H]1CCOC1)S(=O)(=O)c1ccc(N)cc1,.,.,-2%,.,.,.,.,.,
CC(CN1CCOCC1)C(Cc1ccccc1)(Cc1ccccc1)C(=O)N1CCCC1 (configuration not stated),.,.,.,9%[99.4 µM],.,.,.,.,
Cc1cc[n+](-c2[nH]c(=O)sc2/C=N/N=C(\[O-])c2ccccc2)cc1C,-14%,40µM*,18µM*,-3%,28µM*,4%,8%,?,APE1 dye cs=141%;APE1 FP=-7%
O=c1c2ccccc2nc(COc2ccccc2)n1/N=C/c1ccc(O)c(O)c1,-26%,6%,?,23%,28µM*,-5%,51%,?,APE1 dye cs=?;APE1 FP=7%
O=C(O)c1cccc(-n2cccc2/C=C2\NC(=O)N(Cc3ccc(F)cc3)C2=O)c1,-9%,?,10µM*,?,-28%,-26%,-4%,10µM*,APE1 dye cs=-6%;APE1 FP=?
CCC1=NNc2cccc3c(OC)ccc1c23,?,.,?,.,-17%,.,8%,-6%[24.4 µM],APE1 dye cs=?;APE1 FP=1%
CCN[C@@H]1C[C@H](N)[C@@H](OC2OC(CN)=CCC2N)[C@H](O)[C@H]1O[C@H]1OC[C@](C)(O)[C@H](NC)[C@H]1O (some centres not stated),.,.,1%[21 µM],.,.,.,.,.,
O=C(O)CCCN1C(=O)/C(=C\c2ccco2)SC1=S,59%,22µM*,20µM*,?,?,-9%,69%,?,APE1 dye cs=-4%;APE1 FP=-1%
COc1cccc(-c2nnc3n2N=C(c2ccc(OC)cc2OC)CS3)c1,9%,17%,-7%,.,-13%,.,.,.,
COc1ccc(Cl)c(Cn2cnc3c(cnn3C(C)(C)C)c2=O)c1,.,.,19%,.,.,.,.,.,
Cc1[nH]c(=S)c(C#N)c(C)c1C(=O)Nc1ccccc1,-5%,8%,0%,?,-20%,-8%,.,.,
O=C(O)Cc1ccc(NC(=O)C2CC=CCC2C(=O)O)cc1 (configuration not stated),-2%,45µM*,20µM*,.,-4%,.,.,-36%,
CCC[C@]1(CCc2ccccc2)CC(O)=C([C@H](CC)c2cccc(NS(=O)(=O)c3ccc(C(F)(F)F)cn3)c2)C(=O)O1,.,.,.,5%,.,.,.,.,
O=[N+]([O-])c1cc(/C=N\Nc2nccs2)ccc1O,28µM*,?,7.1µM*,.,11µM*,.,16%,1.6µM*,APE1 dye cs=10µM*;APE1 FP=8.9µM*
O=C1CCc2cc(S(=O)(=O)Nc3ccc4ncccc4c3)ccc2N1,.,3%,.,.,.,.,.,.,
O=C(Cn1sc2ccccc2c1=O)Nc1ccc(F)cc1,.,.,.,?,.,-2%,.,.,
Nc1ccc2nc(-c3ccc(-c4nc5ccc(N)cc5[nH]4)cc3)[nH]c2c1,-20%,.,-41%,8%,.,i,.,.,
O=S(=O)(c1c(F)cccc1F)N1CCN(S(=O)(=O)c2c(F)cccc2F)CC1,.,0%,.,.,.,.,.,.,
O=c1cc(-c2ccc(O)cc2)oc2c(C3OCC(O)C(O)C3O)c(O)c(C3OC(CO)C(O)C(O)C3O)c(O)c12 (configuration not stated),-12%,.,20µM*,11%,-15%,-19%,-4%,4.5µM*,APE1 dye cs=-7%;APE1 FP=1%
CC[C@H]1OC(=O)C[C@@H](O)[C@H](C)[C@@H](O[C@@H]2O[C@H](C)[C@@H](O)[C@H](N(C)C)[C@H]2O)[C@@H](CCN2C[C@H](C)C[C@H](C)C2)C[C@@H](C)C(=O)/C=C/C(C)=C/[C@@H]1CO[C@@H]1O[C@H](C)[C@@H](O)[C@@H](OC)[C@H]1OC,.,.,-2%,.,.,.,.,.,
CSc1nc(NCc2ccco2)c2sc3nc(C(C)C)c4c(c3c2n1)CC(C)(C)OC4,-5%,4%,11%,-1%,i,1%,.,.,
